Calls of active or inactive are those of the source. The rule behind the calls is not given here.
The molecules below were run against Pantothenate synthetase (Mycobacterium tuberculosis (strain ATCC 25618 / H37Rv)) (UniProt P9WIL5) (assay: Coupled enzyme confirmation of inhibitors against recombinant Mtb PanC (AID 375;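 note: 0% = full reaction with vehicle and 100% = no enzyme background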)). Conditions: coupled enzyme assay; at 10 µM, stronger effect = higher value.
Chain of Pantothenate synthetase (Mycobacterium tuberculosis (strain ATCC 25618 / H37Rv)) (P9WIL5 whole entry, looked up): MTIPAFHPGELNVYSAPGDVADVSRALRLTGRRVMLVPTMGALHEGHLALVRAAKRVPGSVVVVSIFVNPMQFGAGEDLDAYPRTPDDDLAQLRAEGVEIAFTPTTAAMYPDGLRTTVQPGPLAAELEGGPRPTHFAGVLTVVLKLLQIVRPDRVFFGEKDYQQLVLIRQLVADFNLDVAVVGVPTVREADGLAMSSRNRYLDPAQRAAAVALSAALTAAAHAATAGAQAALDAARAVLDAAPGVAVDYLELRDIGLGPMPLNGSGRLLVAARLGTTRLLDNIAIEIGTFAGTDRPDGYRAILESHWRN

Compound | inhibition
O=S1(=O)CCC(NS(=O)(=O)/C=C/c2ccccc2)C1 (stereo not drawn) | 8% (inactive)
CCC(=O)N(Cc1cc2c(C)ccc(C)c2[nH]c1=O)C1CCCCC1 | 0% (inactive)
NC(=O)c1ccccc1NC(=O)CCCN1C(=O)CCC1=O | 10% (inactive)
N#Cc1cc2c(nc1SCC(=O)Nc1sc3c(c1C#N)CCC3)CCCCC2 | 0% (inactive)
CC1CCN(C(=O)Cn2c(=O)oc3ccccc32)CC1 | 0% (inactive)
O=C(CCn1c(=O)sc2ccccc21)NC1=NCCS1 | 3% (inactive)
COC(=O)C1CCN(C(=O)CSc2nnc(-c3ccncc3)o2)CC1 | 0% (inactive)
COc1cccc(NC(=O)CSc2nnc(-c3cc(-c4ccccn4)nc4ccccc34)o2)c1 | 2% (inactive)
COc1cccc(C(=O)Nc2ccc(N(C)C)cc2)c1OC | 8% (inactive)
CCCCCCNC(=O)c1c(N)n(/N=C/c2ccco2)c2nc3ccccc3nc12 | 5% (inactive)
CCc1ccccc1NC(=O)c1cnc2n(c1=O)CCS2 | 2% (inactive)
Cc1nnc2n(-c3ccc(Cl)cc3)c(=O)c3c4c(sc3n12)CN(C)CC4 | 3% (inactive)
COc1ccccc1-c1cc(C(=O)NCCCn2ccnc2)no1 | 0% (inactive)
O=C(Nc1ccc(NC(=O)C2CC2)cn1)c1ccccc1Cl | 0% (inactive)
CSc1ccccc1NC(=O)c1cnc2n(c1=O)CCS2 | 7% (inactive)
COc1ccc(C2C(C#N)=C(N)Oc3cc4c(cc32)OCO4)cc1 (stereo not drawn) | 0% (inactive)
O=S(=O)(Nc1cccnc1)c1cc(Cl)ccc1Cl | 0% (inactive)
CC(=O)C1=C(C)NC(=O)NC1c1cccc(O)c1 (stereo not drawn) | 8% (inactive)

From PubChem BioAssay
